Molecules are shown by their SMILES. Compounds without any hit were thinned out: in the full panel of roughly 79,000, 15% have a hit. A number with no mark means an inactive call. Cut-off read from the data, not from the text of the source: active = growth inhibition above about 70%; inactive = the rest.

A short description of this experiment: NCI Yeast Anticancer Drug Screen. Data for the bub3 strain (AID 167). The following applies: S. cerevisiae bub3 mutant strain, at 50.0 µM, hits give high values. An outline of the steps: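 Mutant yeast screening strain plus compound; vehicle-treated cultures serve as the 0% inhibition reference.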
As to `CC(Oc1cc2oc(=O)cc(-c3ccccc3)c2cc1Cl)C(=O)O` (stereo not drawn), the growth inhibition was -9.35%.
Turning to `c1cnc2c3ccncc3c3nc(-c4ccncc4)[nH]c3c2c1`, the growth inhibition is -17.3%.
Next, `COCC(C)OC(=O)c1ccccc1` (stereo not drawn): -14.9%.
As for `O=C(Nc1ccccc1Cl)c1ccc([N+](=O)[O-])cc1`, the figure is 11.2%; as for `C=CCc1ccc(OC(=O)CC)c(OC)c1`, -10.8%.
As for `O=Cc1ccccc1Cl`, the figure is 10.9%.
Regarding `Cc1ccc(S(=O)(=O)Nc2ccccc2)cc1`, the growth inhibition was 3.8%.
Next, `CN1CCCC2[C@@H]3CCC4=C(O)C(=O)CC[C@]4(C)C3CC[C@@]21C` (stereo partly drawn): 0.85%; `CN(C)CCCNc1ncnc2nc[nH]c12`: -28.4%; `N#C/C(N)=C(\C#N)NC=NCc1ccccc1`: 26.3%.
Next, `c1ccc2c(c1)NC(N1CCCCC1)=Nc1ncncc1-2`: -1.7%.
Next, `O=C1C(Cl)N(c2ccc([N+](=O)[O-])cc2)C1c1c[nH]c2ccccc12` (stereo not drawn): 19.2%; `OC1CN(c2ccccc2)CC(O)CN(c2ccccc2)C1` (stereo not drawn): -16.1%.
Regarding `CC(=O)CC(=O)NCCN(C)C`, the growth inhibition is -9.3%.
Next, `COc1ccc(NC(=O)Nc2ccc(Br)cc2)cc1`: -4.6%; `C[C@@H]1CC[C@]2(C(=O)O)CC[C@]3(C)C(=CC[C@@H]4[C@@]5(C)CC[C@H](O)C(C)(C)[C@@H]5CC[C@]43C)[C@@H]2[C@]1(C)O`: 26.4%.
Next, `OCC1NCCC(O)C1OC1OC(CO)C(O)C(O)C1O` (stereo not drawn): -5.7%.
Next, `NC(N)=NS(=O)(=O)c1ccc(NC(=O)c2ccc(Cl)c3c(Nc4ccc(S(=O)(=O)N=C(N)N)cc4)c4ccccc4nc23)cc1`: 10.2%.

These data come from PubChem BioAssay (NCI).
